# Assay results taken from ChEMBL document CHEMBL4808148, “HDAC6 screening dataset using tau-based substrate in an enzymatic assay yields selective inhibitors and activators” (2021).
# Several values for one entry are separate records, joined by “and”; a condition that tells them apart may be missing. Identical values can stand only once. About 150 (2.7%) of roughly 5,600 compounds showed an effect of 50% or more. The full list was thinned out, with strong results kept by preference.
# Tests used:
# [1] = biological target: T1, Protein deacetylase HDAC6 (Homo sapiens) (UniProt Q9UBN7); details: at 10 µM
# T1 sequence (whole entry): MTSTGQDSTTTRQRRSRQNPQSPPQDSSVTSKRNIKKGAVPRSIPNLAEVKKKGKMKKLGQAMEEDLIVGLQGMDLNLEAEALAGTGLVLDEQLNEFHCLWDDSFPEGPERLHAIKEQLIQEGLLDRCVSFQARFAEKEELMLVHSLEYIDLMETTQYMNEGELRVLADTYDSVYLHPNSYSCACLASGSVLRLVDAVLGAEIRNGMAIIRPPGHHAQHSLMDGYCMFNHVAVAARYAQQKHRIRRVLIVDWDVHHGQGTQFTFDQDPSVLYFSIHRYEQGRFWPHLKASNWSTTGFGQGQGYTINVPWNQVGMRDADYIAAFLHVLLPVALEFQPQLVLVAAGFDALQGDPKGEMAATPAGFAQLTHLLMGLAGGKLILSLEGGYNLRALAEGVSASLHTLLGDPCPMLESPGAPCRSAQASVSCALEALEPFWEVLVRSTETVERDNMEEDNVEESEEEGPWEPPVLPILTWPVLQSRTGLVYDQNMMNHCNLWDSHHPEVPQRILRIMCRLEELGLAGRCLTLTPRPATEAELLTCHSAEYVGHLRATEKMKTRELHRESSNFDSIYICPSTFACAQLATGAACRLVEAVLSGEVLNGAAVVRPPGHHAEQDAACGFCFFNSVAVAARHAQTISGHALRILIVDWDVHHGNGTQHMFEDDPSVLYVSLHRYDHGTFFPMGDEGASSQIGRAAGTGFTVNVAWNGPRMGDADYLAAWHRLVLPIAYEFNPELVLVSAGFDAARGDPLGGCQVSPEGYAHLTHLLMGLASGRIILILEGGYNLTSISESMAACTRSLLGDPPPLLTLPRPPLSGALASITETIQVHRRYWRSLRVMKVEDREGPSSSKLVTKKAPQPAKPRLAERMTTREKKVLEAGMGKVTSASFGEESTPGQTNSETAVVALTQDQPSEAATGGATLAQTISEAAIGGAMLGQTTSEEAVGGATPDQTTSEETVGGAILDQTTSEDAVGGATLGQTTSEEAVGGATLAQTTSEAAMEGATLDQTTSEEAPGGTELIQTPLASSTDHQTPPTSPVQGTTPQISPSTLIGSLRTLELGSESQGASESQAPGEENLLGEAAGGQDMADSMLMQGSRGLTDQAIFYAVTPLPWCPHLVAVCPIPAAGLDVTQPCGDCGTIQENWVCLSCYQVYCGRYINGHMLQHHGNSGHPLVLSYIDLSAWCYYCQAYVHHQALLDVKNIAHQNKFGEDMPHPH
# [2] = biological target: Protein deacetylase HDAC6 (Homo sapiens) (UniProt Q9UBN7); details: at 10 µM; remark: listed apart in the source
Compound,inhibition [1],inhibition [2] [%]
O=C(Nc1ccc(S(=O)(=O)Nc2nccs2)cc1)C(c1ccccc1)c1ccccc1,-1.03%,
O=C1c2ccccc2-n2c1nc1ccccc1c2=O,68.6%,
C=CC(C)(O)CCC=C(C)C (stereo not given),1.97%,
O=C(/C=C/c1ccc(O)c2c1[C@@H](C(=O)O[C@H](Cc1ccc(O)c(O)c1)C(=O)O)[C@H](c1ccc(O)c(O)c1)O2)O[C@H](Cc1ccc(O)c(O)c1)C(=O)O,3.93%,
O=c1c(O)c(-c2ccc(O)c(O)c2)oc2cc(O)ccc12,8.31%,
Cc1nc(C#Cc2ccnc(Cl)c2)c(C)n1-c1ccc(F)cc1,-3.13%,
O=C(Nc1ccc([N+](=O)[O-])cc1O)Nc1ccccc1Br,61.6%,
O=c1c(-c2ccc(O)cc2)coc2cc(O)cc(O)c12,57.9%,
CC(C)[C@@H](N)C(=O)O,1.7%,
O=C(Nc1cc2cc[nH]c2cn1)c1ccccc1,97.7%,
O=C(O)COc1cccc(CN(Cc2ccc(-n3cccn3)cc2)S(=O)(=O)c2cccnc2)c1,0.4%,
COc1cc(-n2cnc3cc(-c4ccc(Cl)cc4)sc3c2=O)ccc1OCCN1CCCC1,2.09%,
CCN(CC)CCn1c(=O)c(Cc2ccc(OC)cc2)nc2ccccc21,-4.21%,
CC(C)(C)[C@H]1CC[C@H](CC2=C(O)C(=O)c3ccccc3C2=O)CC1,4.06%,
O=c1c(O)c(-c2cc(O)c(O)c(O)c2)oc2cc(O)cc(O)c12,6.61%,
COc1cc(C(=S)N2CCOCC2)cc(OC)c1OC,97.4%,
Nc1ccn([C@@H]2O[C@@](CO)(CCl)[C@@H](O)[C@H]2F)c(=O)n1,-1.66%,
O=c1oc2cc(O)ccc2s1,-3.98%,
C[C@H](C[C@H](N)C(=O)O)C(=O)O,2.11%,
NCCNS(=O)(=O)c1ccc(Cl)c2ccncc12,-2.71%,
O=C(NCc1ccc2c(c1)OCO2)c1c(Cl)cccc1Cl,3.64%,
Cc1ccc(-c2cn3c4c(sc3n2)CCCC4)cc1,95.1%,
Fc1ccc2c(CCNCc3cccc(OCC(F)(F)C(F)F)c3)c[nH]c2c1,4.2%,
Cc1ncc(CO)c(/C=N/NC(=O)c2ccncc2)c1O,-0.7%,
O=C(NC1CC1)c1cc(-c2cccs2)on1,60.8%,
C[C@H](NC(=O)/C(C#N)=C/c1ccc(O)c(O)c1)c1ccccc1,20.7%,
O=C(c1ccc(CN2CCOCC2)cc1)N1CCN(C2CC2)CC1,4.17%,

Compound,inhibition [1],inhibition [2] [%]
O=C(NCC1CN(c2ccc(N3CCOCC3=O)cc2)C(=O)O1)c1ccc(Cl)s1 (stereo not given),2.41%,
COc1ccc(-c2oc3c(CC=C(C)C)c(O)cc(O)c3c(=O)c2O)cc1,6.17%,
CCCCCCCCCCCCCCCC[n+]1ccn(Cc2ccccc2)c1C,-2.57%,
Cn1cc(C2=C(c3cn(CCCSC(=N)N)c4ccccc34)C(=O)NC2=O)c2ccccc21,-0.14%,
Nc1ccc(/N=N/c2ccccc2)c(N)n1,78.3%,
Cc1cc2ncc(C(=O)NCC(C)(C)NCC(=O)N3CCC[C@H]3C#N)cn2n1,2.17%,
CC(C)(C)/[N+]([O-])=C/c1ccc(S(=O)(=O)O)cc1S(=O)(=O)O,-5.01%,
CC(C)C(=O)c1ccc(O)c(O)c1,0.03%,
Cc1cc(C(=O)N2Cc3cnn(C)c3Nc3ccccc32)ccc1CNC(=O)N1CCC[C@H]1C(=S)N1CCCN(C)CC1,-1.87%,
CC1(C)Oc2ccc(C#N)cc2[C@H](N(Cc2ncc[nH]2)c2ccc(Cl)cc2)[C@H]1O,5.57%,
O=C(NCC(=O)N1CCCCC1)Nc1ccc2nnsc2c1,4.96%,
CCCCn1ccc(N2CCC(c3ccccc3)CC2)c(Cl)c1=O,42.8%,
Cc1ccc(S(=O)(=O)NCc2ccccc2)cc1,-1.3%,
CCOc1ccc2nc(S(N)(=O)=O)sc2c1,1.88%,
"COLISTIMETHATE SODIUM, CHEMBL1201441",,0.02
Cn1cc(C2=C(c3ccc(Cl)cc3Cl)C(=O)NC2=O)c2ccccc21,-3.78%,
CC(C)(C)c1cc(C(=O)/C(C#N)=N/Nc2cccc(Cl)c2)no1,7.67%,
Cc1cc(CCCOc2c(C)cc(-c3noc(C(F)(F)F)n3)cc2C)on1,-3.38%,
O=C(O)CCn1c2c(c3ccccc31)C[C@H](NS(=O)(=O)c1ccc(F)cc1)CC2,0.51%,
C=CC(=O)O,0.87%,
COC(=O)[C@H](CC(C)C)NC(=O)c1ccc(NC[C@@H](N)CS)cc1-c1cccc2ccccc12,3.13%,
CCCCCCCCCCCCCCCCCCCCCC(=O)Nc1ccn([C@@H]2O[C@H](CO)[C@@H](O)[C@@H]2O)c(=O)n1,-7.93%,
Nc1n[nH]c2nc3ccccc3nc12,33.5%,
O=C(O)c1cc(=O)c2ccccc2o1,10.2%,
O=C1S/C(=C\c2ccc(OCc3cccc(B(O)O)c3)cc2)C(=O)N1Cc1ccc(F)cc1,8.15%,
O=C(/C=C/c1ccc(O)c(O)c1)O[C@H](Cc1ccc(O)c(O)c1)C(=O)O,3.24%,
Clc1cccc(Cl)c1CSc1nnc(-c2cnccn2)s1,5.02%,

Compound,inhibition [1],inhibition [2] [%]
C[C@H](NCc1ccc(OCc2ccccc2F)cc1)C(N)=O,69.9%,
Clc1ccc2c(N3CCN(CCCN4CCN(c5ccnc6cc(Cl)ccc56)CC4)CC3)ccnc2c1,-8.35%,
CC(C)[C@H](C(=O)Nc1ccc(C(=O)NO)cc1)c1ccccc1,98%,
CC[C@@H](Nc1c(Nc2cccc(C(=O)N(C)C)c2O)c(=O)c1=O)c1ccc(C)o1,-5.03%,
CCCCNc1ncc2c(-c3ccc(CN4CCN(C)CC4)cc3)cn([C@H]3CC[C@H](O)CC3)c2n1,5.61%,
CCCCc1ccc2[nH]c(NC(=O)OC)nc2c1,15.1%,
O=C(CCCCCCNC(=O)c1cnc(N(c2ccccc2)c2ccccc2)nc1)NO,97.5%,
O=C(c1ccc(/C=C/c2n[nH]c3ccccc23)cc1)N1CCNCC1,98%,
CC(C)(Sc1ccncc1-c1ccc(C#N)c2ccccc12)C(=O)O,2.75%,
COCCOc1ccc(N2CCN(CCn3ncc4c3nc(N)n3nc(-c5ccco5)nc43)CC2)cc1,4.38%,
CCC[C@@]1(CCc2ccccc2)CC(O)=C([C@H](CC)c2cccc(NS(=O)(=O)c3ccc(C(F)(F)F)cn3)c2)C(=O)O1,-1.6%,
Cc1sc(C)c(C(=O)NC2(c3ccc(C(=O)O)cc3)CC2)c1Cc1ccc(C(F)(F)F)cc1,3.37%,
CN(C)C/C=C/C(=O)Nc1ccc(C(=O)Nc2cccc(Nc3ncc(Cl)c(-c4c[nH]c5ccccc45)n3)c2)cc1,-4.86%,
O=C(c1ccccc1)c1ccc2n1CCC2C(=O)O (stereo not given),75.8%,
CC(C)C[C@H](NC(=O)OCC1c2ccccc2-c2ccccc21)C(=O)O,-7.02%,
CC1=NN(c2ccccc2)C(=O)C1,-3.47%,
Cc1nc(N)sc1-c1ccnc(Nc2ccc(N3CCOCC3)cc2)n1,71.7%,
CC(C)Oc1ccc(Cc2ccc(NC3=NCCN3)cc2)cc1,18.9%,
O=C1OC2(c3cc(I)c(O)c(I)c3Oc3c2cc(I)c(O)c3I)c2c(Cl)c(Cl)c(Cl)c(Cl)c21,31.9% and 41.8%,
Nc1nccs1,-0.93%,
Cc1nccc2[nH]c(=O)ccc12,-0.8%,
Nc1nc(N)c2nc(-c3cccc(O)c3)cnc2n1,66.2%,
COc1cc(C(C)=O)ccc1O,4.49%,
CC(C)(C)c1cc(C(=O)/C=C/c2ccc(C(=O)O)cc2)cc(C(C)(C)C)c1,2.42%,
O=S1(=O)N[C@H]2CCCN2c2ccccc21,-6.18%,
O=C(O)/C=C/c1ccc(O)cc1,-0.48%,
Cc1nc(-c2ccc(OCC(C)C)c(C#N)c2)sc1C(=O)O,98.8%,

Compound,inhibition [1],inhibition [2] [%]
CCCCOc1ccc(C(=O)Nc2ccc(F)cc2F)cc1,49%,
CC(C(=O)O)c1ccc(N2Cc3ccccc3C2=O)cc1 (stereo not given),82.1%,
Cc1cc(O)c2c(c1)C(=O)c1cccc(O)c1C2=O,6.5%,
COc1ccc(-c2cc(=O)c3c(OC)c(OC)c(OC)c(OC)c3o2)cc1OC,-7.64%,
COc1ccc(Cc2cnc(N)nc2N)cc1OC,-3.93%,
N#C/C(=C\c1ccc(O)c(O)c1)C(N)=O,18.8%,
CSc1ccc([C@H]2CN3CCC[C@H]3c3ccccc32)cc1 (racemic),-1.09%,
O=C(O)Cc1cccc2c(=O)cc(-c3ccccc3)oc12,2.51%,
Clc1cccc(C(c2ccc3[nH]cnc3c2)n2ccnc2)c1 (stereo not given),0.23%,
"OXALIPLATIN, CHEMBL414804",,-4.35
N#C/C(=C\c1cn(-c2ccccc2)c2ccccc12)C(=O)O,-2.69%,
COc1cc(C[C@@H](CO[C@@H]2O[C@H](CO)[C@@H](O)[C@H](O)[C@H]2O)[C@H](CO[C@@H]2O[C@H](CO)[C@@H](O)[C@H](O)[C@H]2O)Cc2ccc(O)c(OC)c2)ccc1O,-3.26%,
CCC(C(=O)O)c1ccc(CC(C)C)cc1 (stereo not given),5.56%,
N#C/C(=C\c1ccc(O)c(O)c1)C(=O)Nc1ccccc1,93.8%,
Cc1cc(N2CCOCC2)ccc1Nc1nc(NC2CCCCC2)c2nc[nH]c2n1,-0.21%,
CCS(=O)(=O)c1ccc2oc(-c3ccc4ccccc4c3)nc2c1,37.2%,
CCOc1ccc(-n2c([C@@H](C)N(Cc3cccnc3)C(=O)Cc3ccc(OC(F)(F)F)cc3)nc3ncccc3c2=O)cc1,-2.97%,
N[C@H]1C[C@@H]1c1ccc(-c2cccc(O)c2)cc1,51.4%,
C[C@@]1(F)[C@H](O)[C@@H](CO)O[C@H]1n1ccc(N)nc1=O,-2.29%,
Cc1cc(OCC(=O)O)cc(C)c1Cc1ccc(O)c(C(C)C)c1,-5.84%,
O=C(Nc1ccc(Cl)cc1)Nc1cccc(-c2cccc(N3CCCC3)n2)c1,-4.23%,
N#C/C(=C\c1ccc(O)c(O)c1)C(=O)NCc1ccccc1,54.9%,
O=C(N/N=C/c1ccc(O)c(O)c1)c1cc2ccccc2cc1O,32.8%,
CN1CCc2c(c3ccccc3n2Cc2ccc(C(=O)NO)cc2)C1,97%,
